Assay outcomes as filed in PubChem BioAssay.
Most compounds without a hit are left out; they make up all but 27% or so of the library.
CYP2C19 inh: blocks human cytochrome P450 2C19; CYP2C19 Supersomes, luciferin-H EGE luminescence, 30 min; 96,000 tested, 21% active; inhibition, % at 5 µM;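 active means CYP2C19 inhibition above a set limit at 5 µM in the primary screen, cut at about 50% in these data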
Target sequence (P33261 whole entry, looked up): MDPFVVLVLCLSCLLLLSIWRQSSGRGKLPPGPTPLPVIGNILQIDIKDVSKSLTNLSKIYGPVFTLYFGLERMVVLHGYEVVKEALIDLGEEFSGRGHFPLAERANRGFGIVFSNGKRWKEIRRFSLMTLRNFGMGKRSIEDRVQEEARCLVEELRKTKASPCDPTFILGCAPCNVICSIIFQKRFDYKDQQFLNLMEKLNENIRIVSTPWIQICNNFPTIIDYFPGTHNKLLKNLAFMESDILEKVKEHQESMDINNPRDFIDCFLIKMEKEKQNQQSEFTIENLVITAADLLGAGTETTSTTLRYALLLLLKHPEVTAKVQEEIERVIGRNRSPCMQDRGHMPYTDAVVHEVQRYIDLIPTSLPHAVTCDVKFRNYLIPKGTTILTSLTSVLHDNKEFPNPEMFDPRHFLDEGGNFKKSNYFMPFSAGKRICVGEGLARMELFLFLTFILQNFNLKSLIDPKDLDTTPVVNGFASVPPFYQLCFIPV
Cav32 inh: human Cav3.2 channel inhibition, primary screen; O95180; Cav3.2-expressing cells, Fluo-4 calcium fluorescence FDSS; stronger effect = lower value; AID 449739; B-score at 10 µM; 100,000 tested, 4% active;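 active means single-dose well whose peak fluorescence ratio is a statistical outlier from its plate by either plate-standardised score or position-corrected B-score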
CYP2C9 inhib: human CYP2C9 inhibition; CYP2C9 Supersomes, luciferin-H conversion, luminescence; P11712; 96,000 tested, 20% active; inhibition, % at 5 µM;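 active means blocking of liver enzyme CYP2C9 beyond about 50% at 5 µM, limit read from the data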
CYP2C19 activ: activators of human cytochrome P450 2C19 | P33261 | recombinant CYP2C19, luciferin-H EGE luminescence; stronger effect = higher value; 0 = fully inhibited enzyme, 1 = untreated enzyme | activation factor at 5 µM | 96,000 tested, under 10 active | AID 1025;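 active means activation factor of at least 2 at 5 µM in the primary screen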
CYP2C9 act: CYP2C9 (human) activation; 96,000 tested, 1.4% active; activation factor at 5 µM; P11712; recombinant CYP2C9, luciferin-H conversion, luminescence; stronger effect = higher value; factor 1 = untreated enzyme, 0 = blocked;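 active means activation factor of 2 or more for CYP2C9 at a 5 µM dose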
Each line names hits and unclear results; the compound was inactive in the other large screens.

COc1cccc(OC)c1C(=O)NNC(=O)c1cccc(COc2ccc3c(c2)CCC3)c1	CYP2C19 inh 57.2 (no result: Cav32 inh)
CN1CCc2nc(SCC(=O)Nc3cccc(F)c3)c(C#N)c(-c3cccs3)c2C1	CYP2C19 inh 95, CYP2C9 inhib 100 (no result: Cav32 inh)
CC1=NN(/C(=N\c2nnc(C)s2)Nc2ccc(C(C)(C)C)cc2)[C@H](c2ccc(C)cc2)S1	Cav32 inh -5.65 (no result: CYP2C19 inh, CYP2C9 inhib, CYP2C19 activ, CYP2C9 act)
C#CCN1C(=O)C(O)(CC(=O)c2cccc(OC)c2)c2ccccc21 (configuration not stated)	none
O=C(NCC(c1cccnc1)N1CCN(c2ccc(F)cc2)CC1)OCc1ccccc1 (configuration not stated)	CYP2C19 inh 85, CYP2C9 inhib 82
O=C(NCC1CCCO1)c1ccc(S(=O)(=O)N2CCC(c3nc4ccc(Cl)cc4[nH]3)CC2)cc1 (configuration not stated)	none (no result: CYP2C19 inh, CYP2C9 inhib, CYP2C19 activ, CYP2C9 act)
CN=Cc1sc2ccccc2c1O	none
CCOc1ccc(-c2cc(CCCC(=O)NCc3ccco3)no2)cc1	none
CCOC(=O)c1oc2ccc(Br)cc2c1CSc1nnc(C)s1	CYP2C19 inh 53.8, CYP2C9 inhib 59.3
CC(=O)/C=C(\C)NCCNc1c(F)c(F)c(CO)c(F)c1F	CYP2C19 inh 79.1
Cn1c(Cn2c(=O)sc3ccccc32)nnc1SCc1ccccc1	none (no result: CYP2C19 inh, CYP2C9 inhib, CYP2C19 activ, CYP2C9 act)
O=C(O)CC(Cc1ccccc1)c1ccc2c(c1)OCO2 (configuration not stated)	none (no result: Cav32 inh)
CCCCOc1[nH]c2nc(-c3ccco3)n(Cc3ccco3)c(=N)c2c1C#N	CYP2C19 inh 61, CYP2C9 inhib 81 (no result: Cav32 inh)
Cc1oc(=O)c(NC(=O)c2ccccc2)cc1C(=O)c1ccccc1	none
c1ccc(Nc2cc(Nc3ccccc3)[nH]n2)cc1	CYP2C19 inh 74.5
O=C1/C(=C/c2ccc(F)c(F)c2)CSc2sccc21	CYP2C9 inhib 77.7
O=S(=O)(c1ccc(Br)s1)N1CCN(c2ncccn2)CC1	CYP2C9 inhib 61.1
COc1ccc(C(=O)Nc2cccc(-c3nc4ncccc4o3)c2C)cc1	CYP2C9 inhib 64
CCc1ccc(NC(=O)CSc2nnc(Cc3cccn3C)n2-c2ccc(OC)cc2)cc1	CYP2C19 inh 51.6, Cav32 inh -5.44, CYP2C9 inhib 85.1
N#CCCN(Cc1cccnc1)C(=O)c1ccc(S(=O)(=O)N2CCOCC2)cc1	none
CCn1c(/C=N/n2cnnc2)nc2ccccc21	none
CCOC(=O)c1cc2c(C(F)(F)F)cc(-c3ccccc3)nc2o1	none
O=C(NC1CC1)C1CCN(Cc2cnn(-c3ccccc3)c2-n2cccc2)CC1	none
Cc1ccc(SCCNC(=O)c2ccc(C)c([N+](=O)[O-])c2)cc1	CYP2C19 inh 51, Cav32 inh -5.6
Cc1ccc2nsnc2c1S(=O)(=O)N1CCCC1	none
CCN1CCN(Cc2ccc(NC(=O)c3cc(NC(=O)c4cncc(-c5ccc(C#N)cc5)c4)cc(OC)c3)cc2C(F)(F)F)CC1	none (no result: CYP2C19 inh, CYP2C9 inhib, CYP2C19 activ, CYP2C9 act)
CCOC(=O)c1ccc(NC2=CC(=O)C(=O)c3ccccc32)cc1	none
O=C(Nc1c2ccccc2nc2ccccc12)C(Cl)(Cl)Cl	none
Cc1cc(NC(=O)c2oc3ccccc3c2C)ccc1-n1cnnn1	CYP2C9 inhib 77
CC(=O)c1c(COC(=O)c2ccco2)nc2ccccc2[n+]1[O-]	CYP2C19 inh 60, CYP2C9 inhib 63
Cc1cccc(NC(=O)C2CCN(c3nccc(C)n3)CC2)c1	CYP2C19 inh 70
O=C(NC1CCCC1)C1CCCN(S(=O)(=O)c2cnc[nH]2)C1 (configuration not stated)	none
CN1CCc2c(sc3c2c(=O)n(-c2ccccc2)c2nnc(SCc4ccc(Cl)cc4)n32)C1	none
CCN1CCc2c(C#N)c(N3CCCCC3)nc(N3CCOCC3)c2C1	CYP2C9 inhib 67.8
CN(C)c1nc(Oc2ccc(N)cc2)nc(N(C)C)n1	none
Cc1cccc(-c2noc(CCC(=O)NCc3ccccc3)n2)c1	none
CC(=O)Nc1ccc(S(=O)(=O)N2CCC(c3nc4ccccc4[nH]3)CC2)cc1	CYP2C9 inhib 68
